Bioassay records from PubChem BioAssay.
D1 ag: Allosteric Agonists of the Human D1 Dopamine Receptor: qHTS; D(1A) dopamine receptor (Homo sapiens), P21728; HEK293 T-REx D1 cells, calcium flux, agonist mode; activation, % at 2 µM; 360,000 tested, 1% active; further: 0% is about no effect
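Tetracycline-induced HEK293 TREx D1 cells, force-coupled to calcium signalling, were dye-loaded with a no-wash calcium kit. Compound was pin-added after a 10 s baseline. Fluorescence was read kinetically at 1 cycle/s for 180 s, with calcium rises flagged as agonism.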
TRHR PAM: qHTS for Small Molecule Agonists and Allosteric Enhancers of Human TRH Receptor: Primary Screen for Enhancers; TRHR cells, fluo-8 calcium fluorescence, EC20 TRH enhancement; enhancement, % at 2 µM; 360,000 tested, 0.66% active; AID 493056, 2011; in the data active means enhancement above about 30%; further: 0% is about no effect
Target sequence (P34981 whole entry, looked up): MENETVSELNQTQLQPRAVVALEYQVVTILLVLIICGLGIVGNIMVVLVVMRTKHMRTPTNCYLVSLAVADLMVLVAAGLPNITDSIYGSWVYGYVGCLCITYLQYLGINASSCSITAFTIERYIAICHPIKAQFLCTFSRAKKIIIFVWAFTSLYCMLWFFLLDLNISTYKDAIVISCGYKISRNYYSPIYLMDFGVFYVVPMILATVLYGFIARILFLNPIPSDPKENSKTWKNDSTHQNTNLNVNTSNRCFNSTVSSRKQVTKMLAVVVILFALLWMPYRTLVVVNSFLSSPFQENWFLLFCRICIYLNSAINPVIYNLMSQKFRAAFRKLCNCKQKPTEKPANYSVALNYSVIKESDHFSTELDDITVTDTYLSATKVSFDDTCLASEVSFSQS
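TRHR-expressing cells loaded with fluo-8 calcium dye were read kinetically (ex 480/em 530) during compound addition, then stimulated with an EC20 of TRH (10 nM final). Enhancement of the Gq-mediated intracellular calcium response was scored.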
TRHR ag: qHTS for Small Molecule Agonists and Allosteric Enhancers of Human TRH Receptor: Primary Screen for Agonists; TRHR cells, calcium flux fluo-8, FDSS agonist mode; activation, % at 2 µM; 360,000 tested, 0.18% active; AID 493084, 2011; further: 0% is about no effect
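TRHR-expressing cells, plated overnight in medium with 10% serum, were loaded with fluo-8 calcium dye at room temperature. After a 10 s baseline, library compound was pin-added and calcium release was recorded kinetically (ex 480/em 530) as agonist response.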
D1 PAM: Potentiators of Human D1 Dopamine Receptor: qHTS | D(1A) dopamine receptor (Homo sapiens), P21728 | HEK293 TREx D1 cells, calcium flux, dopamine EC20 potentiation | potentiation, % at 10 µM | 360,000 tested, 0.036% active; in the data active means potentiation above about 30%; further: 0% is about no effect
D1 antagonist: Antagonist of Human D 1 Dopamine Receptor: qHTS; AID 504652, 2011; activity change, negative = inhibition, % at 10 µM; 360,000 tested, 3.2% active; HEK293 TREx D1 cells, calcium flux, dopamine EC80; active compounds read low; in the data active means activity change below about -30%; further: on the % scale 0 is the no-effect control and ±100 the full control effect
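Tetracycline-induced HEK293 T-REx cells with force-coupled D1 receptor were loaded with a no-wash calcium dye. Compound was added after a 10 s baseline and read kinetically for 180 s; EC80 dopamine was then added and calcium flux followed another 180 s.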
Starred values were filed as active, the others as inactive; . = no result shown. Sampled rows, rich in hits. Any-hit rate of the full collection: about 4.6%. Unless noted, no stated cut-off is given here; in the data, active means activation above about 30%; inactive means the rest.

SMILES	D1 ag	TRHR PAM	TRHR ag	D1 PAM	D1 antagonist
CCN(CC)c1ccc2cc(C(=O)NCc3ccc(F)cc3)c(=N)oc2c1	170*	-2	34*	-11	-29
O=S(=O)(Cc1cc(Oc2ccccc2)nc(-c2ccccc2)n1)c1ccccc1	0	2	0	-5	-33*
Cc1ccc(C)c(N2CCN(S(=O)(=O)c3ccc4[nH]c(=O)ccc4c3)CC2)c1	4	-3	-1	-4	-11
CCCCOc1ccc(C(=O)NNC(=O)C2C3C=CC(C3)C2C(=O)O)cc1 (configuration not stated)	2	-3	-1	-6	-82*
CC(Oc1cccc(Cl)c1)C(=O)Nc1nc(-c2ccccn2)cs1 (configuration not stated)	5	11	1	-6	-35*
Cc1ccc(S(=O)(=O)c2nnn(-c3cccc(F)c3)c2N)cc1	10	-3	0	-1	-33*
COc1ccc(-n2cc(C(=O)Nc3ccccc3C#N)c3ccccc3c2=O)cc1	0	2	0	-4	9
COCCCNC(=O)c1c(NC(=O)Cc2coc3cc(C)ccc23)sc2c1CCCC2	1	3	0	0	-66*
Cc1cccc(-c2noc(-c3ccc4c(c3)OCO4)n2)c1	10	-4	0	-2	-45*
CCC(=O)N1CCc2cc(S(=O)(=O)NC(CC(C)C)C(=O)NCc3cccc(OC)c3)ccc21 (configuration not stated)	1	-7	-1	0	8
CCC(C)NC(=O)c1ccc2c(c1)N(Cc1cccc(Cl)c1)C(=O)c1ccccc1S2=O (configuration not stated)	4	-11	1	1	-6
CCC(=O)Oc1ccc2ccccc2c1CNC(=O)c1ccccc1	2	6	-2	5	-40*
COc1cccc(-n2nc(C#N)c(Cl)cc2=O)c1	5	-8	-1	-3	-32*
CC(C)(C)c1ccc(OCc2cc(=O)n3c4c(sc3n2)CCCC4)cc1	0	-3	1	-1	-5
Cc1cc2c(s1)c1cnn(Cc3cc(OC(F)(F)F)ccc3F)c(=O)c1n2C	3	-9	0	6	-14
COc1cc(/C=C2/SC(=S)N(Cc3ccccc3)C2=O)cc(Cl)c1O	474*	92*	159*	3	-25
COCCNC(=O)/C(C#N)=C/c1cc(C)n(-c2ccc(C)cc2)c1C	9	-3	-2	-10	-64*
CC(=O)c1ccc(NC(=O)COc2ccccc2C(=O)Nc2ccc(C)cn2)cc1	-2	2	-1	-4	.
CC1CCN(C(=O)N2c3ccccc3Sc3ccccc32)CC1	3	13	1	3	22
CC(C(=O)NCC1CCCO1)n1cccc1C(=O)c1ccccc1 (configuration not stated)	1	9	-1	-2	-31*
COc1cccc(CNC(=O)c2ccc(CS(=O)(=O)Cc3ccc(C)cc3)o2)c1	14	-6	0	-2	-43*
Cc1nc(CS(=O)(=O)c2ccc(Cl)cc2)sc1C(=O)O	1	5	0	3	4
Cc1ccc2oc3c(c(=O)c2c1)C(c1ccccc1F)N(CCCN1CCOCC1)C3=O (configuration not stated)	0	-4	-1	0	0
CCN(CC)c1ccc(N)cc1S(=O)(=O)Nc1ccccc1OC	1	5	-3	-17	-32*
Cc1ccc(-n2c(-c3nn(C)cc3Cl)n[nH]c2=S)cc1	3	31*	2	-4	28
SMILES	D1 ag	TRHR PAM	TRHR ag	D1 PAM	D1 antagonist
COc1ccc(Cl)cc1NC(=O)Cn1ncc2c3ccccc3n(Cc3ccccc3)c2c1=O	0	2	-2	-2	-8
COc1cc(NC(=O)c2ccc(F)cc2)ccc1NC(=O)c1cc2ccccc2o1	1	6	0	-9	-33*
COC(=O)c1c(-c2cccs2)csc1NC(=O)c1cc(OC)c(OC)c(OC)c1	0	-4	1	0	-66*
CCOc1ccc(NC(=O)Cn2c(=O)nc(-c3ccccc3)c3ccccc32)cc1	3	-1	0	0	15
COc1ccc(Cl)cc1NC(=O)CN1c2ccccc2S(=O)(=O)c2ccccc21	3	12	1	-1	-12
COc1cc(C(CC(=O)NCc2ccc(F)cc2)N2Cc3ccccc3C2=O)cc(OC)c1OC (configuration not stated)	-1	-2	0	-1	0
COc1cccc(CSc2nc3n(n2)C(c2ccccc2C)C(C(=O)Nc2ccccc2OC)=C(C)N3)c1 (configuration not stated)	0	-3	0	0	1
CCOC(=O)c1cnc2c(C)c(Cl)ccc2c1Nc1ccc(S(=O)(=O)Nc2ncccn2)cc1	3	0	-1	-5	-39*
CCOc1cc([C@@H]2C[C@H]3CN(c4ccccc4)C(=O)[C@]34CCCN24)ccc1OC	-1	5	0	3	-5
O=C(COC(=O)c1ccncc1)NC(=O)C1CCCCC1	4	-8	1	2	-36*
O=C(Oc1cc(=O)oc2c1c(=O)n1c3c(cccc23)CC1)c1ccccc1	4	-1	-1	7	-38*
COC(=O)c1ccc(NC(=O)Cn2c(=O)oc3ccccc32)cc1	0	0	-1	-2	1
CSc1ccc(CCNC(=O)C2CCCN(S(=O)(=O)N(C)c3ccc(F)cc3)C2)cc1 (configuration not stated)	14	-9	0	-5	-14
COc1cccc(N2CCN(Cc3nc4ccccc4c(=O)[nH]3)CC2)c1	2	2	0	-2	-62*
Cc1oc2ccc(O)c(CN(C)C)c2c1C(=O)c1ccccc1	0	4	0	0	8
CCC(C(=O)Nc1cc(-c2cn3cccnc3n2)ccc1C)c1ccccc1 (configuration not stated)	1	-3	0	-3	-3
CCOC(=O)N1CCc2c(sc3c2c(=O)n(CCc2ccccc2)c(=O)n3CC(=O)Nc2ccc(C)cc2)C1	1	8	1	-2	-2
CC(=O)c1c(C)nc2ccccc2c1N	0	-4	0	3	9
CSC1=N/C(=C\c2ccccc2C)C(=O)S1	3	32*	1	3	5
COc1cc(OC)cc(C(=O)NC(=S)NNC(=O)[C@H]2C[C@@H]2c2ccccc2)c1	88*	-1	7	-3	-9
O=C(NCC1CCCO1)C(c1ccncc1)N(Cc1cccs1)C(=O)CN1C(=O)c2ccccc2S1(=O)=O (configuration not stated)	42*	5	0	7	0
Cc1cc(C)c(NC(=O)CN(C)C(C)C(=O)N2CCc3ccccc32)c(C)c1 (configuration not stated)	1	32*	-1	-2	7
